# In the supplement of paper PMC6992640:
# Columns and labels:
# Experiment in all cases: cell viability of combination (% of vehicle); higher = less cytotoxic
# Conditions in all cases: 1 µM; 72 h; partner dose: 10 nM
# [1] = test system: HCI01 (cells of a triple-negative basal-like breast cancer xenograft)
# Description: (§1)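 PDX cells were treated for 72 h with each drug at 1 µM plus carfilzomib (10 nM; 100 nM for WHIM2). Luciferase viability is expressed as percent of vehicle.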
# [2] = test system: UCD52 (cells of a triple-negative basal-like breast cancer xenograft)
# Description: as §1
# [3] = test system: WHIM30 (cells of a triple-negative basal-like breast cancer xenograft)
# Description: as §1
SMILES,cell viability of combination [1],cell viability of combination [2],cell viability of combination [3]
CCOC(=O)c1c(CSc2ccccc2)n(C)c2cc(Br)c(O)c(CN(C)C)c12.Cl [Arbidol HCl] + CC(C)C[C@H](NC(=O)[C@H](CCc1ccccc1)NC(=O)CN1CCOCC1)C(=O)N[C@@H](Cc1ccccc1)C(=O)N[C@@H](CC(C)C)C(=O)[C@@]1(C)CO1 [Carfilzomib],76.6,58.5,–
CNC(=O)c1cc(Oc2ccc(NC(=O)Nc3ccc(Cl)c(C(F)(F)F)c3)c(F)c2)ccn1 [Regorafenib] + CC(C)C[C@H](NC(=O)[C@H](CCc1ccccc1)NC(=O)CN1CCOCC1)C(=O)N[C@@H](Cc1ccccc1)C(=O)N[C@@H](CC(C)C)C(=O)[C@@]1(C)CO1 [Carfilzomib],74.6,58.6,–
COc1cc2c(Nc3ccc(Br)cc3F)ncnc2cc1OCC1CCN(C)CC1 [Vandetanib (ZD6474)] + CC(C)C[C@H](NC(=O)[C@H](CCc1ccccc1)NC(=O)CN1CCOCC1)C(=O)N[C@@H](Cc1ccccc1)C(=O)N[C@@H](CC(C)C)C(=O)[C@@]1(C)CO1 [Carfilzomib],64.1,39.4,–
CCOC(=O)C1=C(COCCN)NC(C)=C(C(=O)OC)C1c1ccccc1Cl (stereo unspecified) [Amlodipine] + CC(C)C[C@H](NC(=O)[C@H](CCc1ccccc1)NC(=O)CN1CCOCC1)C(=O)N[C@@H](Cc1ccccc1)C(=O)N[C@@H](CC(C)C)C(=O)[C@@]1(C)CO1 [Carfilzomib],113,62.5,–
COc1ccc(CN2CCN(C(c3ccc(F)cc3)c3ccc(F)cc3)CC2)c(OC)c1OC.Cl.Cl [Lomerizine HCl] + CC(C)C[C@H](NC(=O)[C@H](CCc1ccccc1)NC(=O)CN1CCOCC1)C(=O)N[C@@H](Cc1ccccc1)C(=O)N[C@@H](CC(C)C)C(=O)[C@@]1(C)CO1 [Carfilzomib],91.1,57.7,–
C[C@H]1O[C@@H](O[C@H]2[C@@H](O)C[C@H](O[C@H]3[C@@H](O)C[C@H](O[C@H]4CC[C@@]5(C)[C@H](CC[C@@H]6[C@@H]5C[C@@H](O)[C@]5(C)[C@@H](C7=CC(=O)OC7)CC[C@]65O)C4)O[C@@H]3C)O[C@@H]2C)C[C@H](O)[C@@H]1O [Digoxin] + CC(C)C[C@H](NC(=O)[C@H](CCc1ccccc1)NC(=O)CN1CCOCC1)C(=O)N[C@@H](Cc1ccccc1)C(=O)N[C@@H](CC(C)C)C(=O)[C@@]1(C)CO1 [Carfilzomib],40.7,16.9,–
CC(C)C[C@H](NC(=O)[C@H](Cc1ccccc1)NC(=O)c1cnccn1)B(O)O [Bortezomib] + CC(C)C[C@H](NC(=O)[C@H](CCc1ccccc1)NC(=O)CN1CCOCC1)C(=O)N[C@@H](Cc1ccccc1)C(=O)N[C@@H](CC(C)C)C(=O)[C@@]1(C)CO1 [Carfilzomib],28.8,15.5,–
CCCSc1nc(NC2CC2c2ccc(F)c(F)c2)c2nnn(C3CC(OCCO)C(O)C3O)c2n1 (stereo unspecified) [Ticagrelor] + CC(C)C[C@H](NC(=O)[C@H](CCc1ccccc1)NC(=O)CN1CCOCC1)C(=O)N[C@@H](Cc1ccccc1)C(=O)N[C@@H](CC(C)C)C(=O)[C@@]1(C)CO1 [Carfilzomib],95.1,54.3,–
COc1cccc2c1C(=O)c1c(O)c3c(c(O)c1C2=O)CC(O)(C(=O)CO)CC3OC1CC(N)C(O)C(C)O1 (stereo unspecified) [Doxorubicin] + CC(C)C[C@H](NC(=O)[C@H](CCc1ccccc1)NC(=O)CN1CCOCC1)C(=O)N[C@@H](Cc1ccccc1)C(=O)N[C@@H](CC(C)C)C(=O)[C@@]1(C)CO1 [Carfilzomib],55.4,28.3,–
CN(C)c1ccc(C(=C2C=CC(=[N+](C)C)C=C2)c2ccc(N(C)C)cc2)cc1.[Cl-] [Crystal Violet] + CC(C)C[C@H](NC(=O)[C@H](CCc1ccccc1)NC(=O)CN1CCOCC1)C(=O)N[C@@H](Cc1ccccc1)C(=O)N[C@@H](CC(C)C)C(=O)[C@@]1(C)CO1 [Carfilzomib],68,32.3,–
Clc1ccc(C(Cn2ccnc2)OCc2ccsc2Cl)c(Cl)c1 (stereo unspecified) [Tioconazole] + CC(C)C[C@H](NC(=O)[C@H](CCc1ccccc1)NC(=O)CN1CCOCC1)C(=O)N[C@@H](Cc1ccccc1)C(=O)N[C@@H](CC(C)C)C(=O)[C@@]1(C)CO1 [Carfilzomib],88.4,62.5,–
CCOC(=O)C1=C(COCCN)NC(C)=C(C(=O)OC)C1c1ccccc1Cl.O=S(=O)(O)c1ccccc1 (stereo unspecified) [Amlodipine Besylate] + CC(C)C[C@H](NC(=O)[C@H](CCc1ccccc1)NC(=O)CN1CCOCC1)C(=O)N[C@@H](Cc1ccccc1)C(=O)N[C@@H](CC(C)C)C(=O)[C@@]1(C)CO1 [Carfilzomib],97.1,64.8,–
CNC1CCC(c2ccc(Cl)c(Cl)c2)c2ccccc21.Cl (stereo unspecified) [Sertraline HCl] + CC(C)C[C@H](NC(=O)[C@H](CCc1ccccc1)NC(=O)CN1CCOCC1)C(=O)N[C@@H](Cc1ccccc1)C(=O)N[C@@H](CC(C)C)C(=O)[C@@]1(C)CO1 [Carfilzomib],72.1,61.1,–
Nc1ncn(C2OC(CO)C(O)C2O)c(=O)n1 (stereo unspecified) [5-Azacytidine] + CC(C)C[C@H](NC(=O)[C@H](CCc1ccccc1)NC(=O)CN1CCOCC1)C(=O)N[C@@H](Cc1ccccc1)C(=O)N[C@@H](CC(C)C)C(=O)[C@@]1(C)CO1 [Carfilzomib],75.9,68.2,–
Cl.OC(CNCC(O)C1CCc2cc(F)ccc2O1)C1CCc2cc(F)ccc2O1 (stereo unspecified) [Nebivolol] + CC(C)C[C@H](NC(=O)[C@H](CCc1ccccc1)NC(=O)CN1CCOCC1)C(=O)N[C@@H](Cc1ccccc1)C(=O)N[C@@H](CC(C)C)C(=O)[C@@]1(C)CO1 [Carfilzomib],72.5,64.3,21.2
COc1cc(C(=O)NS(=O)(=O)c2ccccc2C)ccc1Cc1cn(C)c2ccc(NC(=O)OC3CCCC3)cc12 [Zafirlukast] + CC(C)C[C@H](NC(=O)[C@H](CCc1ccccc1)NC(=O)CN1CCOCC1)C(=O)N[C@@H](Cc1ccccc1)C(=O)N[C@@H](CC(C)C)C(=O)[C@@]1(C)CO1 [Carfilzomib],83.2,65,–
CC(NCCCc1cccc(C(F)(F)F)c1)c1cccc2ccccc12 (stereo unspecified) [Cinacalcet] + CC(C)C[C@H](NC(=O)[C@H](CCc1ccccc1)NC(=O)CN1CCOCC1)C(=O)N[C@@H](Cc1ccccc1)C(=O)N[C@@H](CC(C)C)C(=O)[C@@]1(C)CO1 [Carfilzomib],82.4,56.1,19.5
CSc1ccc2c(c1)N(CCC1CCCCN1C)c1ccccc1S2.Cl (stereo unspecified) [Thioridazine HCl] + CC(C)C[C@H](NC(=O)[C@H](CCc1ccccc1)NC(=O)CN1CCOCC1)C(=O)N[C@@H](Cc1ccccc1)C(=O)N[C@@H](CC(C)C)C(=O)[C@@]1(C)CO1 [Carfilzomib],77.7,64.4,–
Cc1ccc(NC(=O)c2ccc(CN3CCN(C)CC3)cc2)cc1Nc1nc(-c2cccnc2)cs1 [Masitinib (AB1010)] + CC(C)C[C@H](NC(=O)[C@H](CCc1ccccc1)NC(=O)CN1CCOCC1)C(=O)N[C@@H](Cc1ccccc1)C(=O)N[C@@H](CC(C)C)C(=O)[C@@]1(C)CO1 [Carfilzomib],86.3,69.6,–
CC1(C)Cc2c(-c3ccccc3)c(-c3ccc(Cl)cc3)c(CC(=O)O)n2C1 [Licofelone] + CC(C)C[C@H](NC(=O)[C@H](CCc1ccccc1)NC(=O)CN1CCOCC1)C(=O)N[C@@H](Cc1ccccc1)C(=O)N[C@@H](CC(C)C)C(=O)[C@@]1(C)CO1 [Carfilzomib],83.7,64.7,18.6
Cl.Nc1ccn(C2OC(CO)C(O)C2O)c(=O)n1 (stereo unspecified) [Cytarabine hydrochloride] + CC(C)C[C@H](NC(=O)[C@H](CCc1ccccc1)NC(=O)CN1CCOCC1)C(=O)N[C@@H](Cc1ccccc1)C(=O)N[C@@H](CC(C)C)C(=O)[C@@]1(C)CO1 [Carfilzomib],65.5,77.1,18.8
CC(C)CC(NC(=O)C(CCc1ccccc1)NC(=O)CN1CCOCC1)C(=O)NC(Cc1ccccc1)C(=O)NC(CC(C)C)C(=O)C1(C)CO1 (stereo unspecified) [Carfilzomib (PR-171)] + CC(C)C[C@H](NC(=O)[C@H](CCc1ccccc1)NC(=O)CN1CCOCC1)C(=O)N[C@@H](Cc1ccccc1)C(=O)N[C@@H](CC(C)C)C(=O)[C@@]1(C)CO1 [Carfilzomib],31,14.2,–
CC(O)C(=O)O.CC(O)C(=O)O.CN1CCN(c2ccc3c(c2)NC(=C2C(=O)N=c4cccc(F)c4=C2N)N3)CC1 [Dovitinib Dilactic acid] + CC(C)C[C@H](NC(=O)[C@H](CCc1ccccc1)NC(=O)CN1CCOCC1)C(=O)N[C@@H](Cc1ccccc1)C(=O)N[C@@H](CC(C)C)C(=O)[C@@]1(C)CO1 [Carfilzomib],71.2,88.8,32.1
